Reference: PubChem BioAssay AID652183 (National Center for Advancing Translational Sciences (NCATS), 2013)
Records with an inconclusive call do not appear. Active and inactive are the calls of the source. Calls come from the whole dose curve; as a rule, active = well fitted inhibition curve with a large enough effect; inconclusive = small, poorly fitted or top-dose-only effect; inactive = no such curve, though single readings can be large or run the other way.

Assay: qHTS Assay for Lipid Storage Modulators: Differentiation Assay against Probe and Analogs
Conditions: 3T3-L1 adipocyte differentiation, BODIPY lipid imaging, 8 d; series mostly up to 20 µM
Excerpt: Storing lipids as a reservoir for energy or the anabolism of elementary metabolites is a common feature of probably all cells and is conserved from bacteria to humans. The universal cellular lipid storage organelle is the so-called lipid storage droplet (LD). Although ubiquitous, LDs share a simple structure composed of a hydrophobic core that harbors the storage lipids, which is shielded by a droplet-specific phospholipid monolayer to which proteins are attached. The current model of LD biogenesis involves an incorporation of the lipid core into the membrane leaflets of the endoplasmic reticulum (ER) followed by a subsequent budding-like maturation of a LD, which ultimately pinches off. Once released, LD volume can increase by localized lipogenesis or fusion of existing droplets. Storage lipids are re-mobilized enzymatically by lipase activity. Lipase regulation in the adipocyte is heavily studied and involves multiple components including catecholamine signaling, the LD-associated proteins Perilipin and comparative gene identification-58 (CGI-58) and at least two lipases named hormone sensitive lipase (HSL) and adipocyte triglyceride lipase (ATGL). LD regulation outside of the adipocyte is poorly understood and only few components are known. However, there is an urgent need to learn more about ectopic fat depots as mislocalized storage of lipids, for example in the liver or muscle, is an eminent health problem associated with insulin resistance or the metabolic syndrome. We developed a laser-scanning cytometer assay to enable 1,536-well screening and combined the results of the small molecules screen with an RNAi database based on lipid storage. […] NIH Chemical Genomics Center [NCGC] MLPCN Grant: MH085686 Assay Submitter (PI): Mathias Beller, Max-Planck-Institut fur Biophysikalische Chemie
3T3L1 cells were obtained from ATCC (CL-173). Pre-adipocyte medium (PM-1), differentiation medium (DM-2) and after adipocyte medium (AM-1) were purchased from Zen-Bio (# PM-1-L1, DM-2-L1, AM-1-L1). 200 uL of PM-1containing 3,000 cells was dispensed into each well of a 96-well plate (Corning, #3340), and the assay plates were incubated at 37 °C, 95% humidity and 5% CO2 for 3-5 days. The differentiation of pre-adipocyte to adipocyte was induced by removing the pre-adipocyte medium and replacing with 200 uL of differentiation medium. 1 uL of compounds at different concentrations dissolved in differentiation medium were added to the assay plates, along with medium exchange for differentiation to test their effects on adipocyte differentiation. The final DMSO concentration was 0.5%.Triacsin C (Sigma-Aldrich T-4540), an inhibitor of long-chain fatty acyl CoA synthetase that blocks synthesis of triglycerides, was used as a positive control for lipid under-storage. After 3 days, differentiation medium was replaced with adipocyte maintenance medium and assay plates were incubated for 5 days. Aspirated the medium, then Cells were fixed using 4% of paraformaldehyde in PBS for 30 minutes at room temperature, washed 3 times with PBS buffer. Finally, the cells were stained using 200 uL of PBS containing BODIPY lipid dye 493/530 (1:2000 dilution, Molecular Probes), Hoechst 33342 (1:1000 dilution, Life Technologies, #H3570) and CellMask deep red dye (1:10,000 dilution, Life Technologies, #H32721) with Washer dispenser EL406(Biotek). Images were acquired using InCell 2000 (GE), number of cells, number of lipids, size of lipids and cells were analysis using GE Investigator software.

Structure (SMILES) | Potency
CC(C)Oc1ccc(CCNC(=O)c2cc3sccc3n2Cc2ccccc2)cc1OC(C)C | 3980 nM (active)
CCOc1cc(CCNC(=O)c2cc3sccc3n2Cc2ccccc2)cc(F)c1OCC | 2820 nM (active)
O=C(NC1CCCc2c1cnn2-c1cccc(O)c1)c1ccccn1 (stereo not given) | 3160 nM (active)
CCOc1cc(F)c(CCNC(=O)c2cc3sccc3n2Cc2ccccc2)cc1OCC | inactive
CCn1c(C(=O)NCCc2ccc(OC)cc2)cc2sccc21 | 12600 nM (active)
CCOc1ccc(CCNC(=O)c2ccnn2Cc2cccc(C)c2)cc1OCC | 2820 nM (active)
CCOc1ccc(CCNC(=O)c2cc3sccc3n2CCN2CCOCC2)cc1OCC | inactive
CCOC(=O)C1CCN(C(=O)C2(NC(=O)Nc3ccccc3Cl)CCC2)CC1 | 2820 nM (active)
CCOC(=O)C1CCN(C(=O)C(C)(C)NC(=O)Nc2ccc(-c3ccccc3)cc2)CC1 | 1120 nM (active)
CCOc1ccc(CCNC(=O)c2ccc3ccccc3n2)cc1OCC | inactive
